Measurements taken from PubChem BioAssay (Tox21).
Records with an inconclusive call do not appear. Active and inactive are the calls of the source. Unless noted, calls come from the whole dose curve; as a rule, active = well fitted curve in the direction sought with a large enough effect in the repeat runs; inconclusive = weak or mixed curves; inactive = no such curve, though single readings can be large; an effect the other way counts as inactive or inconclusive.

Assays:
[1] = qHTS assay to identify small molecule agonists of the androgen receptor (AR) signaling pathway in the presence of an antagonist - cell viability counter screen (AID 1259379); note: nearly all actives have a fitted effect of over 25% in size; note: potency is the fitted concentration of half-maximal effect;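 for activity change, negative = cytotoxicity: MDA-kb2 human breast cancer cells carrying an MMTV luciferase reporter; series mostly up to about 92 µM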
In short: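 Each compound was tested at 15 concentrations on MDA-kb2 cells in the presence of 3.0uM nilutamide. Viability was measured by CellTiter-Fluor fluorescence after a 16 hr incubation at 37C in a CO2-free atmosphere.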

[2] = qHTS assay to identify small molecule agonists of the estrogen receptor beta (ER-beta) signaling pathway - cell viability counter screen (AID 1259380); note: nearly all actives have a fitted effect of over 30% in size; note: potency is the fitted concentration of half-maximal effect
In short: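 Compounds dissolved in DMSO were pin-transferred onto ER-beta-UAS-bla HEK293T cells that had settled 6 hr, and exposure ran 16 hr at 37C. Following the reporter read, CellTiter-Glo luminescence after 30 min at room temperature indicated cytotoxicity.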

[3] = qHTS assay to identify small molecule antagonists of the estrogen receptor beta (ER-beta) signaling pathway - cell viability counter screen (AID 1259382);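 note: HEK293T cells carrying ER-beta-UAS-bla reporter stimulated with estradiol; series mostly up to about 92 µM; nearly all actives have a fitted effect of over 55% in size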
In short: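 CellTiter-Glo ATP luminescence measured after the LiveBLAzer read in the same wells; ER-beta-UAS-bla HEK293T cells, 16 hr compound treatment with 1nM 17-beta-estradiol agonist at 37C, 5% CO2.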

[4] = target: Estrogen receptor (Homo sapiens) (UniProt P03372); assay: qHTS assay to identify small molecule agonists of the estrogen receptor alpha (ER-alpha) signaling pathway in the presence of an antagonist (AID 1259383; calls by dose curve; note: nearly all actives have a fitted effect of over 15% in size; note: potency is the fitted concentration of half-maximal effect)
Chain of Estrogen receptor (Homo sapiens) (P03372 whole entry, looked up): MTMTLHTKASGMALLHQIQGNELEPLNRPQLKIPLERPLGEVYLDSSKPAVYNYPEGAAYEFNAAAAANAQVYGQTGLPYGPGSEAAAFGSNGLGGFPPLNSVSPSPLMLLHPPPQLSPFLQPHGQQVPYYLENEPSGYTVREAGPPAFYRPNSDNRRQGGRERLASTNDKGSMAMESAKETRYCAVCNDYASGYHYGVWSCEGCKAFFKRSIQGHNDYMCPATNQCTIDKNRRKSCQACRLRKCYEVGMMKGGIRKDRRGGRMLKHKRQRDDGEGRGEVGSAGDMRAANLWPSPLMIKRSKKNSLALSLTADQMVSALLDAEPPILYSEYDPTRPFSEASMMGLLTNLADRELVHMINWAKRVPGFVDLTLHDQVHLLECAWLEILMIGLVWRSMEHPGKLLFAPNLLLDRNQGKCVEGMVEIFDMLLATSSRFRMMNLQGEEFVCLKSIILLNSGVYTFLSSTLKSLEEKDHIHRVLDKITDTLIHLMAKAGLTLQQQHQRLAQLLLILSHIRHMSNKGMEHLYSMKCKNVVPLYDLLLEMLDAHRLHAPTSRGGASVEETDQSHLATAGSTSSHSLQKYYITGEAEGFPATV
In short: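 Luminescent ERE-luciferase reporter, VM7Luc4E2 cells (endogenous ER-alpha); 10.0nM ICI-182,780 final; 15-point compound titration; 22hr at 37C; ONE-Glo, 30min RT.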

[5] = qHTS assay to identify small molecule agonists or antagonists of the thyroid stimulating hormone receptor (TSHR) signaling pathway - wild type cell line counter screen (AID 1259384; calls by dose curve)
In short: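 Wild-type Hek293 cells, 800/well, 18 h at 37C, then compound with Ro20-1724 for 30 min RT. cAMP by HTRF (cAMP-d2/anti-cAMP cryptate), 1 h RT, fluorescence read. 15 concentrations, triplicates.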

[6] = target: Thyrotropin receptor (Homo sapiens) (UniProt P16473); assay: qHTS assay to identify small molecule antagonists of the thyroid stimulating hormone receptor (TSHR) signaling pathway (AID 1259385; calls by dose curve; note: nearly all actives have a fitted effect of over 20% in size)
Chain of Thyrotropin receptor (Homo sapiens) (P16473 whole entry, looked up): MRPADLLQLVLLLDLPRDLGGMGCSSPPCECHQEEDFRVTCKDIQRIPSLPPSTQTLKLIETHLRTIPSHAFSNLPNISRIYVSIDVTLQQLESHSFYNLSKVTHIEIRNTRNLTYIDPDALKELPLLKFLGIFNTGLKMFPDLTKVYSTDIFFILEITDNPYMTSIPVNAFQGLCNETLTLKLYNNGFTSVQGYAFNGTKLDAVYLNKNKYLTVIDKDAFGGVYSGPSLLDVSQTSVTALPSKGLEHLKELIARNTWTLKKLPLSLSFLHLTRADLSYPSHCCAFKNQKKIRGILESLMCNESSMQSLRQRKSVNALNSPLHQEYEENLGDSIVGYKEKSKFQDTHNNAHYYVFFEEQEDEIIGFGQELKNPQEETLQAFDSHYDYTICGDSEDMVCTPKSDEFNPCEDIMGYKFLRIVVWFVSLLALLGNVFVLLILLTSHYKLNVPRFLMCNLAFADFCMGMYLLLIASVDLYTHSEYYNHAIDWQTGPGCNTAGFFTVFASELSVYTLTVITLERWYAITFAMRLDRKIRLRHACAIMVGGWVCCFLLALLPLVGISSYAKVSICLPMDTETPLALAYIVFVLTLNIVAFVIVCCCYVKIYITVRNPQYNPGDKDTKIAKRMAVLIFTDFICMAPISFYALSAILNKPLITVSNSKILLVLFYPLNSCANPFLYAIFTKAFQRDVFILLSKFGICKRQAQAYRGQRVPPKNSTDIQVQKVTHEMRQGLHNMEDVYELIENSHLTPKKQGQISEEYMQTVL
In short: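 TSHR-HEK293 cells (800/well) plated 18 h, then compounds with Ro20-1724 and TSH at 1.5 ng/mL final, 30 min at room temperature. cAMP quantified by HTRF (cAMP-d2/anti-cAMP-cryptate, 1 h); 15 concentrations in triplicate.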

[7] = qHTS assay to identify small molecule agonists of the estrogen receptor alpha (ER-alpha) signaling pathway in the presence of an antagonist - cell viability counter screen (AID 1259386);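 note: series mostly up to about 92 µM; cells exposed to compounds for 22 h at 37 °C before the viability read; nearly all actives have a fitted effect of over 30% in size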
In short: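 Using estrogen-depleted VM7Luc4E2 cells, the 15-concentration compound series was applied together with 10.0nM ICI-182,780 and incubated 22hr at 37C/5% CO2. Cell viability was then scored by CellTiter-Fluor.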
% is set by controls: 0 for no effect and ±100 for the full control effect.

NC(=O)C(c1ccccc1)(c1ccccc1)[C@@H]1CCN(CCc2ccc3c(c2)CCO3)C1
inactive: Potency [1] | Potency [2] | Potency [3] | Potency [4] | Potency [5]

CCCCCCCC#N
inactive: Potency [1] | Potency [2] | Potency [3] | Potency [5] | Potency [6] | Potency [7]

CC[N+](C)(CC)CCOC(=O)C(O)(c1ccccc1)C1CCCCC1 (stereo not drawn)
inactive: Potency [1] | Potency [2] | Potency [3] | Potency [4] | Potency [5] | Potency [6]

O=C(OCCc1ccccc1)c1ccccc1
inactive: Potency [1] | Potency [2] | Potency [3] | Potency [6] | Potency [7]

CN(C)c1ccc(/C=C/c2ccc([N+](=O)[O-])cc2)cc1
inactive: activity change, negative = cytotoxicity [1] 4.91% [at 8.39 µM] | activity change, negative = cytotoxicity [2] -2.6% [at 8.39 µM] | activity change, negative = cytotoxicity [3] -2.95% [at 8.39 µM] | cAMP activity change [5] 6.39% [at 8.39 µM, active compounds read high] | activity change, negative = inhibition [6] -4.14% [at 8.39 µM] | activity change, negative = cytotoxicity [7] 3.06% [at 8.39 µM]

CCCC(=O)Nc1ccc(O)c(C(C)=O)c1
inactive: Potency [1] | Potency [2] | Potency [3] | Potency [4] | Potency [5] | Potency [7]

C=CC(=O)OCCOCCOC(=O)C=C
inactive: Potency [4] | Potency [5]
active: Potency [1] 61.4 µM | Potency [2] 24.4 µM

CC/C=C\CCOC(=O)CC
inactive: Potency [1] | Potency [2] | Potency [3] | Potency [5] | Potency [7]

COCCCN1CCC(NC(=O)c2cc(Cl)c(N)c3c2OCC3)CC1
inactive: Potency [1] | Potency [2] | Potency [3] | Potency [5] | Potency [6] | Potency [7]

Nc1ccc(S(=O)(=O)Nc2ccccc2)cc1
inactive: Potency [1] | Potency [2] | Potency [3] | Potency [5] | Potency [6] | Potency [7]

O=C(NCCO[N+](=O)[O-])c1cccnc1
inactive: Potency [1] | Potency [2] | Potency [3] | Potency [6]

C[N+]1(C)CCC(OC(=O)C(O)(c2ccccc2)C2CCCC2)C1 (stereo not drawn)
inactive: Potency [1] | Potency [2] | Potency [3] | Potency [4] | Potency [5] | Potency [6]

CCCCCCCC/C=C\CCCCCCCC(=O)OCC
inactive: Potency [1] | Potency [2] | Potency [3] | Potency [5] | Potency [6] | Potency [7]

O=C(O)CC(=O)C(=O)O
inactive: Potency [1] | Potency [2] | Potency [3] | Potency [5] | Potency [6]

COC(=O)c1ccc(I)cc1S(=O)(=O)NC(=O)Nc1nc(C)nc(OC)n1
inactive: Potency [1] | Potency [2] | Potency [3] | Potency [5] | Potency [6]

Nc1c(CC(=O)O)cccc1C(=O)c1ccc(Br)cc1
inactive: Potency [1] | Potency [2] | Potency [3] | Potency [4] | Potency [5] | Potency [6]

Nc1ccccc1S(=O)(=O)c1ccccc1
inactive: Potency [1] | Potency [2] | Potency [3] | Potency [5] | Potency [6]

O=C1c2ccccc2S(=O)(=O)N1CCCCN1CCN(c2ncccn2)CC1
inactive: Potency [1] | Potency [2] | Potency [3] | Potency [4] | Potency [6] | Potency [7]

C[Si](C)(CCCN)O[Si](C)(C)CCCN
inactive: Potency [1] | Potency [2] | Potency [3] | Potency [4] | Potency [6] | Potency [7]

CN(C)c1ccc(CCO)cc1
inactive: Potency [1] | Potency [2] | Potency [4] | Potency [5] | Potency [6] | Potency [7]

CC(C)O.CC(C)O.CCOC(=O)/C=C(\C)O.CCOC(=O)/C=C(\C)O.[Ti]
inactive: Potency [1] | Potency [2] | Potency [3] | Potency [5] | Potency [6] | Potency [7]

CCCCc1ncc(/C=C(\Cc2cccs2)C(=O)O)n1Cc1ccc(C(=O)O)cc1
inactive: Potency [1] | Potency [2] | Potency [3] | Potency [5] | Potency [6] | Potency [7]

CNC(=O)CN(CCN(CCN(CC(=O)[O-])CC(=O)NC)CC(=O)[O-])CC(=O)[O-].O.[Gd+3]
inactive: Potency [1] | Potency [2] | Potency [3] | Potency [4] | Potency [7]

C/C=C(/C(=C/C)c1ccc(OC(C)=O)cc1)c1ccc(OC(C)=O)cc1
active: Potency [4] 0.0133 µM
inactive: Potency [1] | Potency [2] | Potency [3] | Potency [6] | Potency [7]
